Some test systems named below: BT-549 breast; MDA-MB-435 melanoma; SW-620 colon; MCF7 breast; HCT-116 colon; HCC-2998 colon; KM12 colon; MDA-MB-468 breast.
Common to all, as to experiment: NCI-60 one-dose screen, 48 h (100 = growth as untreated, 0 = no growth, -100 = all killed)
What all share (conditions): 10 µM

Values joined by “and” are separate entries in the source; they are usually repeats but may differ in a detail not shown here. Equal values may be shown once. The panel holds about 83,000 compounds, 20% with a hit somewhere; the sample as a whole holds those more often.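 Testing used 96-well plates and a 48-hour single-concentration exposure. Example: -40 means 40% of the starting cells died.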 A number with no mark means an inactive call. Active and inactive are the calls of the source. The calls were made as follows: active = growth percent below 10; inactive = the rest.

In the case of `O=C1Nc2ccc(F)cc2/C1=C/c1cccc(OCc2ccccc2)c1`, the growth was 23% in the experiment on BT-549 breast; 5.74% (active) in the experiment with MDA-MB-435 melanoma; 8.79% (active) in the experiment on SW-620 colon; 3.46% (active) in the experiment on MCF7 breast; 10.1% in the experiment on HCT-116 colon; 45.8% with HCC-2998 colon. Further, the figures for the growth in the experiment on KM12 colon and with MDA-MB-468 breast were 19% and -22.3% (active), respectively.
As to `CN1CCN(Cc2ccc(NC(=O)c3cncc(C#Cc4cnc5ccc(N[C@@H]6CCOC6)nn45)c3)cc2C(F)(F)F)CC1`, the growth with BT-549 breast is -71.3% (active); in the experiment on MDA-MB-435 melanoma, -87.6% (active); with SW-620 colon, -41.9% (active); in the experiment on MCF7 breast it was -88.1% (active); with HCT-116 colon, -63.9% (active); in the experiment on HCC-2998 colon, -99.7% (active). Moreover, the growth was -90.7% (active) in the experiment on KM12 colon and -96.2% (active) with MDA-MB-468 breast.
Turning to `O=C(CN1CCN(c2ncnc3c2cnn3-c2ccccc2)CC1)Nc1nncs1`, the growth in the experiment with BT-549 breast is -85.9% (active); with MDA-MB-435 melanoma, 7.14% (active); with SW-620 colon, -23.9% (active); with MCF7 breast it was 16.1%; in the experiment on HCT-116 colon, 8.23% (active); in the experiment with HCC-2998 colon it was 59.7%. The growth was 4.55% (active) in the experiment with KM12 colon and -39.8% (active) in the experiment on MDA-MB-468 breast.
For the compound `CCOC(=O)C1=C(N)N(c2ccc(Cl)cc2)C2=C(C(=O)CC(C)(C)C2)C1c1ccc(N2CCOCC2)cc1` (stereo unspecified), the growth in the experiment with BT-549 breast is 23.8%; in the experiment on MDA-MB-435 melanoma, 101%; in the experiment on SW-620 colon, 107%; in the experiment on HCT-116 colon, 99.2%; in the experiment with HCC-2998 colon, 103%; in the experiment with KM12 colon, 107%. Also, the growth with MDA-MB-468 breast was 84.2%.
As to `CC1=C2C(=C[C@@](C)(COCOCCCl)[C@@H]2O)C(=O)[C@](C)(O)C12CC2`, the growth with BT-549 breast was -81.2% (active); in the experiment with MDA-MB-435 melanoma it was -81.1% (active); in the experiment with SW-620 colon, 0.591% (active); with MCF7 breast, -46.2% (active); with HCT-116 colon, 12.6%; in the experiment with HCC-2998 colon, -91.7% (active). Further, the growth in the experiment on KM12 colon was 0.906% (active); in the experiment with MDA-MB-468 breast, -89.9% (active).
Consider `CCCCCCCCCCCCCCCCCCCC(=O)NCCc1c[nH]c2ccc(O)cc12`, for which the growth in the experiment with BT-549 breast is 32.3%; with MDA-MB-435 melanoma, 112%; in the experiment with SW-620 colon it was 112%; in the experiment on HCT-116 colon, 83.3%; in the experiment on HCC-2998 colon, 114%; in the experiment with KM12 colon it was 88.5%. The growth with MDA-MB-468 breast is 128%.
Take `O=C(/C=C/Nc1ccccc1)c1ccc2c(c1)Nc1ccccc1S2`: the growth in the experiment on BT-549 breast was 95.6%; with MDA-MB-435 melanoma, 85%; with SW-620 colon it was 89.3%; in the experiment with MCF7 breast, 68.6%; in the experiment with HCT-116 colon, 79.2%; in the experiment with HCC-2998 colon, 95.4%. Moreover, the growth with KM12 colon is 87%; with MDA-MB-468 breast it was 61.5%.
For `CN1CCN(c2ccc(Nc3nc(NCCCNC(=O)c4ccc(Cl)cc4)c4sccc4n3)cc2)CC1`, the growth in the experiment with BT-549 breast was 80.1%; in the experiment with MDA-MB-435 melanoma it was 86.2%; with SW-620 colon it was 93%; in the experiment on MCF7 breast, 49.1%; with HCT-116 colon, 15.1%; with HCC-2998 colon, 91.3%. Besides, the results for the growth in the experiment with KM12 colon and in the experiment with MDA-MB-468 breast were 68.7% and 68.3%, respectively.
As to `C=C1CCC2C3(C)COC(c4cc(F)cc(F)c4)OC3CCC2(C)C1C/C=C1/C(=O)OCC1O` (stereo unspecified), the growth was -81.1% (active) in the experiment with BT-549 breast; -64.2% (active) in the experiment on MDA-MB-435 melanoma; -61.9% (active) in the experiment with SW-620 colon; -45.8% (active) in the experiment on MCF7 breast; -69.2% (active) with HCT-116 colon; -79.9% (active) in the experiment on HCC-2998 colon. The growth in the experiment on KM12 colon is -77.9% (active); with MDA-MB-468 breast, -58.2% (active).
On to `O=C(NO)c1ccc(Cn2ccc3c(Nc4ccccc4)ncnc32)cc1`, for which the growth in the experiment with BT-549 breast is 27.4%; in the experiment with MDA-MB-435 melanoma it was 9.97% (active); with SW-620 colon it was -61.8% (active); with MCF7 breast it was 14%; in the experiment on HCT-116 colon, -9.89% (active); in the experiment with HCC-2998 colon, -30.1% (active). Moreover, the growth is 12.1% in the experiment with KM12 colon and -5.25% (active) in the experiment with MDA-MB-468 breast.
In the case of `COC[C@@H](CC(C)C)N=C1NC(=O)/C(=C/c2ccc3ncoc3c2)N1`, the growth in the experiment with BT-549 breast was 2.39% (active); with MDA-MB-435 melanoma, 17.3%; in the experiment with SW-620 colon, 0.318% (active); in the experiment with MCF7 breast, 1.91% (active); in the experiment on HCT-116 colon, 22.8%; in the experiment on HCC-2998 colon it was 36.7%. Also, the growth was 16.4% in the experiment with KM12 colon and -31.1% (active) in the experiment with MDA-MB-468 breast.
In the case of `O=c1oc2ccc(-c3ccc(F)cc3F)cc2c(=O)n1-c1ccc(Cl)c(C(F)(F)F)c1`, the growth in the experiment with BT-549 breast was -37.4% (active); in the experiment with MDA-MB-435 melanoma, -5.35% (active); in the experiment with SW-620 colon it was 13%; in the experiment on MCF7 breast it was -16.2% (active); with HCT-116 colon, 9.46% (active); in the experiment on HCC-2998 colon, 2.17% (active). Moreover, the growth in the experiment with KM12 colon was -14% (active); with MDA-MB-468 breast, 3.54% (active) and -40.4% (active).
`Nc1cccnc1/C=N/NC(=S)NCCNC(=O)c1ccc(-n2nc(-c3ccccc3O)nc2-c2ccccc2O)cc1`: the growth is -5.4% (active) in the experiment on BT-549 breast; 53.8% in the experiment with MDA-MB-435 melanoma; 58.5% with SW-620 colon; 5.17% (active) in the experiment with MCF7 breast; 7.1% (active) in the experiment with HCT-116 colon; -7.32% (active) in the experiment on HCC-2998 colon. For the same compound, the growth in the experiment on KM12 colon is 11.6%; in the experiment on MDA-MB-468 breast it was -56.1% (active).
On to `O=C(c1ccc(O)cc1)C1[C@H](c2ccccc2Br)[C@@H](c2ccccc2)NC12C(=O)Nc1ccc(Br)cc12` (stereo partly specified), for which the growth in the experiment on BT-549 breast is 55.6%; in the experiment with MDA-MB-435 melanoma, 33.8%; in the experiment with SW-620 colon it was 50.9%; in the experiment with MCF7 breast, 7.04% (active); in the experiment on HCT-116 colon, 61.6%; with HCC-2998 colon it was -13.8% (active). Moreover, the growth was 18.4% in the experiment with KM12 colon and -25.6% (active) in the experiment on MDA-MB-468 breast.
With `O=c1[nH]c2ccccc2cc1CSc1ccc(Nc2nccc(-c3ccc(C(F)(F)F)cc3)n2)cc1`, the growth was 31.7% with BT-549 breast; 63.3% with MDA-MB-435 melanoma; 31% in the experiment with SW-620 colon; 25.3% with MCF7 breast; 6.96% (active) in the experiment on HCT-116 colon; 48.1% in the experiment with HCC-2998 colon. Also, the figures for the growth with KM12 colon and in the experiment on MDA-MB-468 breast were 46.8% and -17.5% (active), respectively.
`CCN1CCN(Cc2ccc(C(=O)Nc3cccc(-c4cn(-c5ccc6oc(=O)ccc6c5)nn4)c3)cc2C(F)(F)F)CC1`: the growth is -79.2% (active) with BT-549 breast; -100% (active) in the experiment on MDA-MB-435 melanoma; -100% (active) with SW-620 colon; -100% (active) with MCF7 breast; -100% (active) in the experiment on HCT-116 colon; -100% (active) in the experiment with HCC-2998 colon. Besides, the growth in the experiment on KM12 colon was -100% (active); in the experiment on MDA-MB-468 breast, -82.4% (active).

(Values after PubChem BioAssay (NCI).)
